The record followed here is PubChem BioAssay (Tox21).

A short description of test [1]: qHTS assay to identify small molecule agonists of the vitamin D receptor (VDR) signaling pathway - cell viability counter screen (AID 743224). Note: nearly all actives have a fitted effect of over 50% in size. Note: potency is the fitted concentration of half-maximal effect. The gist of the method:
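Luminescence from CellTiter-Glo, read after 30 min at room temperature, reports viability of VDR-bla cells treated with compounds for 16 h at 37C in the wells used for the beta-lactamase FRET read.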

Test [2] can be described thus: qHTS assay to identify small molecule antagonists of the vitamin D receptor (VDR) signaling pathway - cell viability counter screen (AID 743225). For viability change, negative = cytotoxic: % is set by controls: 0 for no effect and ±100 for the full control effect. Note: nearly all actives have a fitted effect of over 50% in size. Note: potency is the fitted concentration of half-maximal effect. The method, boiled down:
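Viability counter screen run in the same wells as the beta-lactamase reporter assay: HEK 293T VDR-UAS-bla cells, 16 h compound exposure at 37C with 3 nM (final) 1-alpha,25-dihydroxyvitamin D3. CellTiter-Glo luminescence, 30 min, room temperature.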

A short description of test [3]: qHTS assay to identify small molecule agonists of the endoplasmic reticulum stress response signaling pathway - cell viability counter screen (AID 1159517; calls by dose curve; note: nearly all actives have a fitted effect of over 50% in size; note: potency is the fitted concentration of half-maximal effect; for activity change, negative = cytotoxicity: series mostly up to about 61 µM; % is set by controls: 0 for no effect and ±100 for the full control effect). The method, boiled down: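 HeLa cells carrying an ESRE-driven beta-lactamase reporter receive compound for 5 hr at 37 C. Cell viability is then gauged with CellTiter-Glo by luminescence, 30 min at room temperature.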

Test [4] can be described thus: qHTS assay to identify small molecule antagonists of the retinoid-related orphan receptor gamma (ROR-gamma) signaling pathway - cell viability counter screen (AID 1159520). For activity, negative = cytotoxicity: % is set by controls: 0 for no effect and ±100 for the full control effect. Note: nearly all actives have a fitted effect of over 50% in size. Note: potency is the fitted concentration of half-maximal effect. The gist of the method: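 Cytotoxicity was read from cellular ATP (CellTiter-Glo luminescence) after 16 hr at 37 C with 1 uM doxycycline induction. The inducer was added 2 hr after compound transfer to Tet-on ROR gamma CHO cells.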

In test [5] the target is Nuclear receptor ROR-gamma (Homo sapiens) (UniProt P51449). The test can be described thus: qHTS assay to identify small molecule antagonists of the retinoid-related orphan receptor gamma (ROR-gamma) signaling pathway (AID 1159521; note: nearly all actives have a fitted effect of over 50% in size; note: potency is the fitted concentration of half-maximal effect). The method, boiled down:
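Luminescence readout (ONE-Glo, 30 min RT) after 16 h doxycycline induction; loss of signal scored as antagonism. CHO cells with TET-inducible RORγ and RORE-LUC reporter; compounds added 2 h before 1 uM final doxycycline.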

A short description of test [6]: qHTS assay to identify small molecule agonists of the AP-1 signaling pathway - cell viability counter screen (AID 1159525; calls by dose curve; note: nearly all actives have a fitted effect of over 55% in size; note: potency is the fitted concentration of half-maximal effect). The gist of the method: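 Luminescent ATP readout (Cell Titer Glo, 30 min RT), normalised to DMSO and tetra n-octyl ammonium bromide controls. Cells were ME-180 AP-1-bla in 0.5% dialyzed FBS Opti-MEM, with a 5 h, 37 °C compound exposure.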
Test [7] in a line: qHTS assay to identify small molecule agonists of the RXR signaling pathway - cell viability counter screen (AID 1159529). Note: nearly all actives have a fitted effect of over 50% in size. Note: potency is the fitted concentration of half-maximal effect. The gist of the method: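 Luminescence from CellTiter-Glo (30 min, RT) measured viability in the same wells as the beta-lactamase reporter readout. Cells: GeneBLAzer RXR-alpha HEK 293T, 2% charcoal-stripped FBS. Compound exposure 16 hr, 37 C.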
Test [8] in a line: qHTS assay to identify small molecule agonists of the AP-1 signaling pathway (AID 1159526; calls by dose curve; note: % is set by controls: 0 for no effect and ±100 for the full control effect).

Several values for one entry are separate records, joined by “and”; a condition that tells them apart may be missing. Equal values may be shown once. Inconclusive results are not listed. Some compounds were tested as several samples or in several runs, with calls that do not always agree. Activity calls are given as the source filed them. Unless noted, calls come from the whole dose curve; as a rule, active = well fitted curve in the direction sought with a large enough effect in the repeat runs; inconclusive = weak or mixed curves; inactive = no such curve, though single readings can be large; an effect the other way counts as inactive or inconclusive.

Turning to `COC(=O)NCCC[Si](OC)(OC)OC`, the results for the Potency in test [1] and in test [5] were 49 µM (active) and 54.5 µM (active), respectively. Also, the Potency result in test [2], in test [3], in test [4] and in test [6] was “inactive” in each case.
Consider `O=C(NO)c1ccccc1`, for which the Potency entry in test [1], in test [3], in test [4], in test [5] and in test [6] was “inactive” in each case.
As for `CCN=C1C=CC(=C(c2ccc(N(CC)CC)cc2)c2ccc(N(CC)CC)cc2)c2ccccc21`, the Potency in test [1] was 4.87 µM (active); in test [2], 19.4 µM (active); in test [3], 38.7 µM (active); in test [4] it was 6.82 µM (active); in test [5], 2.71 µM (active); in test [6], 38.7 µM (active). Moreover, the Potency in test [7] was 15.4 µM (active).
For `CCC(C)c1cc([N+](=O)[O-])cc([N+](=O)[O-])c1OC(=O)OC(C)C` (stereo not drawn), the Potency in test [1] is 54.9 µM (active); in test [2], 34.7 µM (active); in test [3], 34.7 µM (active); in test [4], 61.1 µM (active); in test [5] it was 19.3 µM (active). Moreover, the Potency entry in test [6] is “inactive”.
With `COc1cc(C(C)C)c2c(c1)S(=O)(=O)N(COc1cc(=O)n3cccc(OCCN4CCCCC4)c3n1)C2=O`, the Potency entry in test [1], in test [2] and in test [3] was “inactive” in each case. Besides, in test [4], the activity, negative = cytotoxicity is -0.0922% [at 19 µM] (inactive). In test [5], the activity change, negative = inhibition is -4.73% [at 19 µM] (inactive). For the same compound, in test [6], the viability change, negative = cytotoxic is -17.4% [at 15.8 µM] (inactive). The activation in test [8] was 7.65% [at 15.8 µM] (inactive). In addition, the activity change, negative = cytotoxicity in test [7] was -5.15% [at 15.8 µM] (inactive).
With `Cc1cc2c(C(C)C)c(O)c(O)c(C=O)c2c(O)c1-c1c(C)cc2c(C(C)C)c(O)c(O)c(C=O)c2c1O`, the Potency in test [1] was 11.9 µM (active); in test [2] it was 9.52 µM (active); in test [3], 10.7 µM (active); in test [4], 26.6 µM (active); in test [5], 10.6 µM (active); in test [7], 21.3 µM (active). The Potency entry in test [6] is “inactive”.
In the case of `CC(C)(C)CC(C)(C)c1ccccc1O`, the Potency in test [1] was 19.6 µM (active); in test [2], 22 µM (active); in test [3], 49.2 µM (active); in test [4], 61.4 µM (active); in test [5], 68.9 µM (active); in test [6] it was 43.9 µM (active). In test [7], the Potency is 39.1 µM (active).
Regarding `CSc1ccc2c(c1)N(CCC1CCCCN1C)c1ccccc1S2` (stereo not drawn), the Potency entry is “inactive and 26.6 µM (active)” in test [1]; 24.4 µM (active) and 23.9 µM (active) in test [2]; 43.5 µM (active) in test [3]; 48.4 µM (active) and inactive in test [4]; 27.2 µM (active) and inactive in test [5]; 43.5 µM (active) and inactive in test [6]. The Potency in test [7] was 19.4 µM (active) and 26.8 µM (active).
